Source: the supplement of paper PMC6555819

Columns and labels:
Experiment in all cases: PBM binding z-score (relative to random genomic background probes); higher = stronger binding; sequences stand for … in GC…GCGATTGACAGCGTAGAATGAAGG
[1] = system: FXR:RXRa (NR concentration 270 nM, RXRa partner concentration 90 nM)
In short: (§1)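 The probes on custom Agilent 4×180K protein-binding microarrays were double-stranded, with 34-nt variable regions bearing direct-repeat seeds, single-nucleotide variants, half-site ablations and random human genomic background sequences. Incubation lasted 1 h with ligand-free nuclear receptor dimers in PBS pH 7.4, 2% milk, 0.02% Triton X-100, 1 mM DTT, 0.2 mg/mL BSA and 0.4 mg/ml salmon testes DNA. Antibodies against each partner (one per run) detected bound dimers, and fluorescence scans were regression-normalized. Binding z-scores take the random background probes as reference.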

[2] = system: LXRa:RXRa (NR concentration 270 nM, RXRa partner concentration 90 nM)
In short: as §1

[3] = system: LXRa homodimer (NR concentration 270 nM)
In short: as §1

[4] = system: LXRb:RXRa (NR concentration 270 nM, RXRa partner concentration 90 nM)
In short: as §1

[5] = system: LXRb homodimer (NR concentration 270 nM)
In short: as §1

[6] = system: PPARg:RXRa 270nM:90nM, anti-RXR (NR concentration 270 nM, RXRa partner concentration 90 nM)
In short: as §1

[7] = system: PPARg:RXRa 30nM:10nM, anti-RXR (NR concentration 30 nM, RXRa partner concentration 10 nM)
In short: as §1

[8] = system: PPARg:RXRa 90nM:30nM, anti-RXR (NR concentration 90 nM, RXRa partner concentration 30 nM)
In short: as §1

[9] = system: PPARa:RXRa (NR concentration 270 nM, RXRa partner concentration 90 nM)
In short: as §1

[10] = system: PPARg:RXRa (NR concentration 180 nM, RXRa partner concentration 90 nM)
In short: as §1

Sequence	PBM binding z-score [1]	PBM binding z-score [2]	PBM binding z-score [3]	PBM binding z-score [4]	PBM binding z-score [5]	PBM binding z-score [6]	PBM binding z-score [7]	PBM binding z-score [8]	PBM binding z-score [9]	PBM binding z-score [10]
TTTAGTTGGTCAAAGGTCACACACTCGAAATGCG	6.28	5.76	3.99	5.54	1.9	10.6	11.3	11.6		
TGAATGAGGTTAAAGGTCAGGGAACGTGGCGTCG	7.23	6	2.34	5.35	1.05	9.95	12.2	12.1		
CCGATTAGGTTACGAGGGGGCATTCAGTGCGAAT	2.54	7.34	1.59	6.42		2.96	0.437	2.32	3.29	1.45
GGAACGAGCGCAAAGTTGATAGCATCTGTCGACG	-0.856	-0.827	-0.68	-1.1	-1.22	3.31	0.951	2.9		1.51
TTACCAAGGTGAAAGGTCATTGATGCACGCCTTG	6.65	6.17	4.61	5.39	1.12	9.21	9.49	10.9		
AGACAAAGTTCAGGACGAGGTAACGTAAAGCACG	4.35	3.92	0.814	1.95	-0.0251	2.93	1	1.97		2.53
GCTGCTCGGTCAACTGATGGTCAGCTAAAGCTCG	0.704	0.751	0.0425	-0.248	-0.201	-0.239	-0.686	-0.163		-0.584
TCGAGTAGGTTACGGGCGCATTCAGGGATGAAGA	0.124	0.321	-0.293	-0.159		1.62	1.11	1.36	1.4	1.17
CCGAGTAGGTTCCGAGGGGGCATTCAGTGCGAAT	0.618	1.8	1.32	4.15		1.42	0.548	0.958	2.04	-0.00423
TCGAGTAGGTTACGGGGTCATTCAGGGATGAAGA	6.23	5.46	1.76	5.33		6.68	4.18	5.91	6.21	8.14
CTATGTAGGTTAAGGGGGTCATTCAATTTGAAAG	5.04	4.74	2.45	6.26		7.74	5.91	8.06	6.18	8.92
CCGAGTACGTTACGAGGGGGCATTCAGTGCGAAT	1.3	3.11	0.927	4.03		0.968	-0.231	0.521	2.23	0.00178
CCGAGTAGGTTACGAGGGGGCACTCAGTGCGAAT	2.63	6.57	0.708	5.48		3.18	1.09	2.12	3.35	2.36
CCGAGTAGGTTACGAGGGGGCATTCCGTGCGAAT	2.81	7.17	1.62	6.21		2.96	0.628	1.69	3.36	1.77
TCGAGTAGGGTACGGGGGCATTCAGGGATGAAGA	2.34	2.37	0.643	4.6		4.09	3.19	3.84	3.09	4.1
CCGAGTAGGTAACGAGGGGGCATTCAGTGCGAAT	1.91	5.77	0.734	4.7		2.41	0.082	1.9	2.83	1.05
CCGAGTAGGTTACGTGGGGGCATTCAGTGCGAAT	2.27	7.98	1.53	6.74		3.65	0.89	2.73	3.6	1.87
CTATGTAGGTTAAGTGGGTCATTCAGTTTGAAAG	1.59	2.35	0.645	2.29		5.61	2.89	4.9	4.58	5.98
TCGAGTAGGTAACGGGGGCATTCAGGGATGAAGA	1.53	1.83	0.159	4.16		4.51	2.68	3.8	3.41	4.6
TCGAGTAGGTTACAGGGGCATTCAGGGATGAAGA	0.886	1.08	0.219	1.68		2.87	1.73	2.71	2.44	2.7
TCGAGTAGGTTACGGGGGCTTTCAGGGATGAAGA	1.64	2.06	0.118	4.46		3.94	2.05	3.12	3.23	3.47
CAATGTAGGTTAAGGGGGTCATTCAGTTTGAAAG	3.39	5.38	3.82	6.46		8.13	6.58	8.44	6.05	8.91
CCGAGTAGGTTACGAGGGGGCGTTCAGTGCGAAT	1.13	6.33	0.912	5.52		3.17	0.694	2.26	3.11	2
CTATGTAGGTTAAGGGGGTCATTTAGTTTGAAAG	5.01	4.94	3.42	6.37		7.62	6.07	7.54	5.83	8.48
CCGAGTAGGTTACGAGGGCGCATTCAGTGCGAAT	0.0416	1.77	-0.35	0.425		2.55	-0.0123	1.62	1.72	2.6
CCGAGCAGGTTACGAGGGGGCATTCAGTGCGAAT	2.35	7.31	1.46	6.07		1.95	0.464	1.36	3.01	0.89

Sequence	PBM binding z-score [1]	PBM binding z-score [2]	PBM binding z-score [3]	PBM binding z-score [4]	PBM binding z-score [5]	PBM binding z-score [6]	PBM binding z-score [7]	PBM binding z-score [8]	PBM binding z-score [9]	PBM binding z-score [10]
TCGAGAAGGTTACGGGGGCATTCAGGGATGAAGA	4.57	4.21	0.687	5.72		5.94	4.28	5.29	5.32	6.1
CTATGTAGGTTAAGGGGGTCTTTCAGTTTGAAAG	0.885	1.5	0.399	3.78		7.16	4.5	6.8	4.64	7.24
CCGAGTAGGTTACGACGGGGCATTCAGTGCGAAT	-0.0135	5.81	-0.31	3.38		1.17	-0.329	0.19	1.36	0.995
CCGAGTAGGTTACGAGGGGGCATTAAGTGCGAAT	2.79	6.98	1.2	6.3		3.06	0.817	2.16	3.38	2.04
TCGAGTAGGTTACGGGGGCAATCAGGGATGAAGA	1.97	2.28	0.238	4.49		5.6	3.37	4.85	4.14	6.62
CCGAGTAGGTTACGAGGGGGCATTCAATGCGAAT	2.32	7.34	1.1	6.15		3.7	1.21	2.45	3.62	2.64
CGGAGTAGGTTACGAGGGGGCATTCAGTGCGAAT	3.18	7.21	1.72	6.48		5.18	2.85	4.32	4.04	4.95
CCGAGTAGGTTACGAGGGGGCATACAGTGCGAAT	2.06	6.92	1.29	6.04		3.69	1.1	2.54	3.52	2.73
TCGAGTAGGTTACGGGGGCATGCAGGGATGAAGA	2.17	2.53	0.37	4.94		5.69	3.6	4.99	4.27	6.15
CCGAGTAGGTTACGAGGGGGCATTTAGTGCGAAT	2.43	7.16	1.74	6.59		3.44	1.22	2.89	3.54	1.87
CTATGTAGGTTAAGGTGGTCATTCAGTTTGAAAG	1.04	1.15	0.413	1.09		4.98	2.07	4.28	3.64	5.35
CCGAGTAGATTACGAGGGGGCATTCAGTGCGAAT	0.841	2.24	0.791	3.36		0.849	0.0804	0.742	1.75	0.167
CTGAGTAGGTTACGAGGGGGCATTCAGTGCGAAT	1.65	7.17	2.04	6.26		4.41	1.42	3.41	3.73	4.46
TCTAGTAGGTTACGGGGGCATTCAGGGATGAAGA	3.33	3.71	1.27	5.76		6.8	5.71	6.87	4.95	8
CAGAGTAGGTTACGAGGGGGCATTCAGTGCGAAT	3.11	7.18	2.11	6.23		4.37	2.05	3.3	3.54	3.69
CTATGTTGGTTAAGGGGGTCATTCAGTTTGAAAG	4.6	4.68	3.82	6.28		5.2	2.97	4.57	5.26	4.14
CCGAGTAAGTTACGAGGGGGCATTCAGTGCGAAT	0.776	3.84	0.71	3.69		1.15	0.0165	0.85	1.99	-0.0159
CTATGTAGGTTAAGCGGGTCATTCAGTTTGAAAG	2.56	2.59	0.655	2.56		5.57	2.6	4.53	4.84	5.97
TCGAGTAGGTTACGGGAGCATTCAGGGATGAAGA	0.293	0.0567	-0.651	0.0342		2.09	1.25	1.7	1.82	1.59
CTATGTAGGTTAAGGCGGTCATTCAGTTTGAAAG	1.17	2.21	1.95	1.37		4.25	1.38	3.3	3.24	4.29
CTATGTAGGTAAAGGGGGTCATTCAGTTTGAAAG	4.07	4.67	2.77	5.98		7.12	4.91	6.93	5.92	7.28
CTATGTAGGTTAAGGGGGTCATGCAGTTTGAAAG	5.42	4.98	1.95	6.22		8	6.71	8.07	6.35	9.11
CTATGTAGGTTTAGGGGGTCATTCAGTTTGAAAG	4.33	4.71	4.34	5.97		5.15	2.66	4.77	5.41	4.01
TCGAGTAGGTTACGGGGGCATTAAGGGATGAAGA	2.01	2.81	0.404	4.64		5.7	3.23	5.14	4.16	6.03
CTATGTAGGTTAAGGGCGTCATTCAGTTTGAAAG	0.15	0.294	-0.263	0.367		5.64	3.36	5.17	3.53	5.29
TCGAGTAGGTTACGGGGACATTCAGGGATGAAGA	0.831	0.995	-0.0512	0.999		3.06	1.81	2.27	2.4	3.19
